Growth data for nine compounds are collected here from PubChem BioAssay (NCI).

Some test systems named below: DU-145 prostate; K-562 leukemia; MALME-3M melanoma; MDA-MB-231 breast; RXF 393 renal; SF-268 CNS; SF-295 CNS; SF-539 CNS; M14 melanoma; HCT-15 colon; HT29 colon; SNB-75 CNS; U251 CNS; PC-3 prostate; SK-MEL-5 melanoma; UACC-62 melanoma; LOX IMVI melanoma; SK-MEL-28 melanoma; UACC-257 melanoma; SNB-19 CNS.
Common to all, as to assay: NCI-60 one-dose screen, 48 h (100 = growth as untreated, 0 = no growth, -100 = all killed)
Holding throughout (conditions): 10 µM unless noted

About 83,000 compounds went through this panel and 20% of them were active in at least one assay; those are over-represented in the sample as a whole.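 Compound tested at a single concentration for 48 hours in 96-well plates; a percent growth value below 10 was scored as active.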 Unmarked numbers belong to inactive results. Calls of active or inactive are those of the source.

Regarding `CC(C)(C)[Si](C)(C)OC1[C@@H](COC(N)=O)O[C@@H](n2cnc3c(N)ncnc32)[C@H]1O[Si](C)(C)C(C)(C)C` (stereo partly specified), the growth with DU-145 prostate was 75.1%; with K-562 leukemia, 7.16% (active); in the assay on MALME-3M melanoma, 111%; in the assay with MDA-MB-231 breast, 100%; in the assay with RXF 393 renal, 106%; in the assay on SF-268 CNS it was 79.8%. For the same compound, the growth in the assay on SF-295 CNS was 118%; with SF-539 CNS, 97.4%; with M14 melanoma, 98.8%; with HCT-15 colon, 88%; in the assay with HT29 colon, 93.6%; in the assay on SNB-75 CNS, 99.4%. In addition, the growth is 82.7% in the assay on U251 CNS; 18.4% in the assay with PC-3 prostate; 96.9% with SK-MEL-5 melanoma; 85.5% in the assay on UACC-62 melanoma; 98.2% in the assay with LOX IMVI melanoma; 98.3% with SK-MEL-28 melanoma.

As to `CC(C)(C)[Si](C)(C)OC1[C@@H](O[Si](C)(C)C(C)(C)C)[C@@H](CNC(=O)NC(=O)C(F)(F)F)O[C@H]1n1cnc2c(NC(=O)Nc3ccccc3)ncnc21` (stereo partly specified), the growth in the assay on DU-145 prostate is -81.2% (active); in the assay on K-562 leukemia it was -40.8% (active); in the assay on MALME-3M melanoma, 74.8%; with MDA-MB-231 breast it was 82.7%; with RXF 393 renal it was 104%; in the assay with SF-268 CNS, -29% (active). The growth in the assay with SF-295 CNS is 69.5%; in the assay on SF-539 CNS, 92.5%; with M14 melanoma, 71.6%; in the assay with HCT-15 colon, 69.7%; in the assay on HT29 colon, 21.3%; in the assay on SNB-75 CNS, 72.8%. For the same compound, the growth with U251 CNS was 78.6%; with PC-3 prostate, -35.5% (active); with UACC-62 melanoma, 84.3%; with LOX IMVI melanoma it was 56.2%; in the assay with SK-MEL-28 melanoma it was 97.9%.

For `O=c1[nH]c(-c2ccncc2)nc2sc3c(c12)CCCCCC3`, the growth in the assay with DU-145 prostate was 77.5%; with K-562 leukemia, 88.1%; with MALME-3M melanoma it was 64%; in the assay with MDA-MB-231 breast, 62.1%; in the assay on RXF 393 renal, -1.71% (active); in the assay with SF-268 CNS, 83.5%. In addition, the growth with SF-295 CNS is 53.2%; in the assay with SF-539 CNS, 82.6%; with M14 melanoma, 85.3%; with HCT-15 colon, 76.1%; in the assay on HT29 colon, 99%; with SNB-75 CNS, 33.8%. For the same compound, the growth in the assay with U251 CNS is 71.7%; in the assay with PC-3 prostate it was 90.1%; in the assay with UACC-62 melanoma, 88%; in the assay with LOX IMVI melanoma it was 83.2%; with SK-MEL-28 melanoma it was 101%.

Regarding `CCCCCCCCCCCC(=O)[O][Sn]([CH2]CCC)([CH2]CCC)[CH2]CCC`, the growth with DU-145 prostate is -98.7% (active); in the assay on K-562 leukemia it was -29.9% (active); in the assay with MALME-3M melanoma, -96.1% (active); in the assay with MDA-MB-231 breast, -94.6% (active); in the assay on RXF 393 renal, -72.4% (active); in the assay on SF-268 CNS, -83.7% (active). The growth is -83.8% (active) in the assay on SF-295 CNS; -97.7% (active) with SF-539 CNS; -96.5% (active) in the assay on UACC-257 melanoma; -99.6% (active) in the assay on M14 melanoma; -87.2% (active) in the assay on HCT-15 colon; -100% (active) in the assay with SNB-75 CNS. Also, the growth is -95.5% (active) with SNB-19 CNS, -92.6% (active) in the assay with PC-3 prostate, -90.1% (active) in the assay on LOX IMVI melanoma and -99.1% (active) in the assay with SK-MEL-28 melanoma.

On to `COc1cccc(C2C3=C(COC3=O)N(CCO)c3cc4c(cc32)CCC4)c1` (stereo unspecified), for which the growth was -26.5% (active) with DU-145 prostate; 15.8% in the assay on K-562 leukemia; 57.3% with MALME-3M melanoma; -12% (active) in the assay with MDA-MB-231 breast; -3.06% (active) in the assay on RXF 393 renal; 22.6% with SF-268 CNS. Moreover, the growth is -27.5% (active) in the assay with SF-295 CNS; -17.9% (active) in the assay with SF-539 CNS; 31.5% with UACC-257 melanoma; -13.7% (active) in the assay on M14 melanoma; 2.3% (active) with HCT-15 colon; -19.2% (active) with SNB-75 CNS. The growth in the assay on SNB-19 CNS is 11.3%; in the assay with PC-3 prostate, 23.5%; in the assay with SK-MEL-5 melanoma, -16.2% (active); in the assay on UACC-62 melanoma it was 8.14% (active); with LOX IMVI melanoma, 14.8%; in the assay with SK-MEL-28 melanoma, 46.8%.

Turning to `Cc1ccc2c(c1)c(Sc1ccc(C(=O)NO)cc1)c1n2CN(C)CC1`, the growth is 11.7% with DU-145 prostate; 11.5% in the assay on K-562 leukemia; 26.6% in the assay on MALME-3M melanoma; -32.2% (active) with MDA-MB-231 breast; 33% with RXF 393 renal; 1.67% (active) in the assay on SF-268 CNS. The growth is 11.8% in the assay on SF-295 CNS; -35.1% (active) with SF-539 CNS; 26% with M14 melanoma; 58.7% with HCT-15 colon; 25.6% with HT29 colon; 17.8% in the assay with SNB-75 CNS. Besides, the growth was 31% with SNB-19 CNS; 2.16% (active) with U251 CNS; -3.93% (active) in the assay with PC-3 prostate; -1.71% (active) in the assay on UACC-62 melanoma; -33.1% (active) in the assay on LOX IMVI melanoma; 7.31% (active) in the assay with SK-MEL-28 melanoma.

Take `O=C(O)c1ccccc1Oc1cc(-c2ccco2)nc(OCCBr)n1`: the growth was 104% with DU-145 prostate; 100% with K-562 leukemia; 99.1% with MALME-3M melanoma; 105% in the assay with MDA-MB-231 breast; 135% in the assay with RXF 393 renal; 98.7% in the assay with SF-268 CNS. Further, the growth was 95.1% in the assay with SF-295 CNS; 105% with SF-539 CNS; 97.8% in the assay on UACC-257 melanoma; 104% with M14 melanoma; 104% in the assay with HCT-15 colon; 99.7% with SNB-75 CNS. Further, the growth with SNB-19 CNS was 98.6%; with U251 CNS it was 98.3%; in the assay on SK-MEL-5 melanoma it was 110%; in the assay with UACC-62 melanoma, 94.9%; with LOX IMVI melanoma, 107%; with SK-MEL-28 melanoma, 119%.

In the case of `O=C(NCc1ccc(F)cc1)C1CN(c2ccc(Cl)cc2)N(c2ccc(Cl)cc2)C1=O` (stereo unspecified), the growth in the assay with DU-145 prostate was 85.3%; with K-562 leukemia it was 23.3%; in the assay on MALME-3M melanoma, 60%; with MDA-MB-231 breast, 84.3%; in the assay with RXF 393 renal it was 65.5%; in the assay on SF-268 CNS it was 65%. Moreover, the growth is 42.5% in the assay on SF-295 CNS; 87.6% in the assay with SF-539 CNS; 76.3% with UACC-257 melanoma; 45.1% in the assay on HCT-15 colon; 25.6% in the assay with HT29 colon; 36.7% in the assay with SNB-75 CNS. Besides, the growth is 78.1% with SNB-19 CNS; 61.9% with PC-3 prostate; 52.9% with SK-MEL-5 melanoma; 42% in the assay on UACC-62 melanoma; 74.9% in the assay with SK-MEL-28 melanoma.

In the case of `CC(=O)Nc1ccccc1-c1n[nH]c(=O)[nH]c1=O`, the growth is 107% in the assay on DU-145 prostate; 107% in the assay on K-562 leukemia; 89.6% in the assay on MALME-3M melanoma; 104% in the assay with MDA-MB-231 breast; 96.6% in the assay on RXF 393 renal; 105% in the assay on SF-268 CNS. Besides, the growth in the assay with SF-295 CNS was 98.1%; in the assay with SF-539 CNS, 91.3%; in the assay with M14 melanoma, 92%; in the assay on HCT-15 colon, 102%; in the assay with HT29 colon it was 90.7%; in the assay with SNB-75 CNS, 90.3%. The growth in the assay on U251 CNS is 101%; in the assay with PC-3 prostate it was 99.4%; in the assay with UACC-62 melanoma, 103%; in the assay on LOX IMVI melanoma it was 97.8%; in the assay with SK-MEL-28 melanoma it was 104%.
